Source: PubChem
Rows were chosen to be rich in hits. Some 8.8% of all compounds tested hit in one or more screens of this group.
HT1080 IDH1KD tx: qHTS for induction of synthetic lethality in tumor cells producing 2HG: qHTS for the HT-1080-IDH1KD cell line; HT-1080 IDH1 knockdown viability, ATP luminescence, 48 h; Potency, µM (titrated, usually from 46.1 µM), for inactives: top-dose activity, negative = toxicity, hits mostly cytotoxic; 360,000 tested, 2% active;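 note: potency is the fitted concentration of half-maximal effect; 0% = DMSO wells and -100% = cell-free medium wells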
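After a 2 h attachment period, IDH1KD HT-1080 cells took pin-transferred compound for 48 h at 37 °C; ATP-based luminescence after 10 min room-temperature reagent incubation reported viability.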
IL-1B inflam inh: qHTS for Inhibitors of Inflammasome Signaling: IL-1-beta AlphaLISA Primary Screen; THP-1 LPS/ATP IL-1B secretion, AlphaLISA, 16 h; hits give low values; activity change, % at 57.5 µM; 360,000 tested, 4.7% active; in the data active = activity change below about -50%; inconclusive = mostly about -30% to -49%
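Secreted IL-1B measured by AlphaLISA bead assay after 16 h compound exposure of THP-1 cells; compounds (final up to 57.5 uM) added 1 h before LPS (250 ng/mL) and ATP (1.25 mM) stimulation; lower signal means less secretion.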
KB-V1 MDR tox: qHTS assay for MDR1-selective chemotherapeutics: Primary screen using the drug-selected MDR subline cells KB-V1. KB-V1 MDR cells viability, CellTiter-Glo, 72 h. Potency, µM (titrated, usually from 46.1 µM), usual class: cytotoxic. 400,000 tested, 3.4% active. AID 1347076, 2019; note: potency is the fitted concentration of half-maximal effect; nearly all actives have a fitted effect of over 60% in size
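Following 72 h at 37 degrees C with compound, KB-V1 cell viability was read by CellTiter-Glo luminescence, medium being phenol-red-free DMEM plus 10% FBS; concentration-response parameters came from normalized, curve-fitted qHTS data.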
KB-3-1 tox: qHTS assay for MDR1-selective chemotherapeutics: Primary screen using the parental adenocarcinoma cell KB-3-1. KB-3-1 viability, CellTiter-Glo ATP luminescence, 72 h. Potency, µM (titrated, usually from 46.1 µM), actives largely listed as cytotoxic. 400,000 tested, 1.4% active. AID 1347075, 2019; note: potency is the fitted concentration of half-maximal effect; nearly all actives have a fitted effect of over 60% in size
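72 h, 37 °C compound treatment of KB-3-1 parental cells; CellTiter-Glo added, 10 min, luminescence read. Data corrected against DMSO-only plates and normalized before curve fitting.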
HT1080NT lethal: qHTS for induction of synthetic lethality in tumor cells producing 2HG: qHTS for the HT-1080-NT fibrosarcoma cell line | 360,000 tested, 1.6% active | Potency, µM (titrated, usually from 46.1 µM), for inactives: at the top dose activity, negative = less viability, most hits filed as cytotoxic | HT-1080-NT fibrosarcoma viability, CellTiter-Glo ATP luminescence, 48 h;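 note: NT is the 2HG producing partner of a matched IDH1 knockdown line; potency is the fitted concentration of half-maximal effect; 0% = DMSO-treated cells and -100% = media-only wells without cells; nearly all actives have a fitted effect of over 55% in size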
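Read-out is CellTiter-Glo luminescence after 10 minutes at room temperature, following 48 hours' compound treatment of HT-1080-NT cells (750 cells/well, RPMI, 5% FBS, 37 degrees C).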
Starred values were filed as active, the others as inactive; i = inactive; ? = inconclusive; . = not tested or not shown; ! = not active in a repeat; [ ] = dose if it differs, or a comment. Unless noted, calls come from the whole dose curve; as a rule, active = well fitted curve in the direction sought with a large enough effect; inconclusive = small, poorly fitted or top-dose-only effect, or another doubt; inactive = no such curve, though single readings can be large; an effect the other way counts as inactive or inconclusive. Unless noted, % is set by controls: 0 for no effect and ±100 for the full control effect.

SMILES | HT1080 IDH1KD tx | IL-1B inflam inh | KB-V1 MDR tox | KB-3-1 tox | HT1080NT lethal
COc1cc(-c2nc3ccccn3c2/N=C/c2cc(OC)c(OC)c(OC)c2)ccc1O | 2% | ? | i | i | 12%
CCCCNc1nc(N)nc(-c2cc(Cl)ccc2O)n1 | 0% | -84* | 12µM* | ? | -11%
Cc1nc2c(OCc3ccc(C(F)(F)F)cc3)cccn2c1N(C)Cc1cccs1 | 26µM* | -84* | ? | i | ?
CN(C)S(=O)(=O)c1cccc(-c2cn3cc(Cl)ccc3n2)c1 | -7% | -16 | 16µM* | i | -1%
COc1ccc(C(=O)NCCNc2nc3ccc(C)cc3cc2C#N)cc1OC | 2% | -19 | i | i | 1%
CCCCCc1ccc(-c2ccc(=O)[nH]n2)cc1 | -24% | 11 | 5.2µM* | 6.5µM* | -22%
C=CC(C)(C)c1[nH]cnc1/C=C1\NC(=O)C(C(C)C)NC1=O (stereo not drawn) | -30% | 30 | i | 5.8µM* | ?
CCCCCCCC(=O)OCC(O)CO (stereo not drawn) | 11% | -6 | i | i | 0%
Cc1ccc2nc(-c3ccccn3)[nH]c2c1 | 18µM* | -4 | 18µM* | ? | ?
N#Cc1c(Nc2ccccc2Cl)s[nH]c1=O | 16µM* | -59* | ? | i | ?
COC(=O)[C@]12CCCCC=C1N(Cc1ccc3c(c1)OCO3)C(=O)[C@H](CC(=O)N1CCN(C(=O)C3CC3)CC1)C2 | -1% | -3 | i | i | 1%
COc1ccc(Cl)cc1NS(=O)(=O)c1ccc2c(c1)NC(=O)CC(=O)N2 | . | . | i | i | .
Cc1ccc(/C=N/NC(=O)CSc2nc3ccccc3c(=O)n2-c2ccccc2C)s1 | -2% | -9 | 10µM* | ? | -9%
CCOc1ccc(/C=C/c2nc(C#N)c(NCCCN(C)C)o2)cc1 | ? | -76* | i | i | ?
CCN(CC)c1ccc(C(=C2C=CC(=[N+](CC)CC)C=C2)c2ccc(S(=O)(=O)O)cc2S(=O)(=O)[O-])cc1 | ? | -94* | ? | 12µM* | 23µM*
O=C(COC(=O)c1ccccc1O)Nc1ccc(N2CCOCC2)cc1 | 1% | ? | i | i | 4%[9.24 µM]
CCCCN(CC)Cc1ccc(CNC(=S)Nc2ccc(C)cc2Cl)o1 | -27% | -62* | i | i | ?
O=C(Nc1nc(-c2ccccc2)cs1)c1ccccc1NS(=O)(=O)c1ccc(F)cc1 | ? | -50* | 16µM* | 6.5µM* | 6.5µM*
COc1ccc(-c2sc3ccccc3c2-c2ccc(OC)cc2F)cc1 | 7% | 22 | i | i | 12%
COc1ccccc1NC(=O)N1CCN(c2ccccn2)CC1 | 10% | -5 | i | i | 27%
Cn1c2ccc(F)cc2c2ncn(Cc3ccco3)c(=O)c21 | ? | -9 | 4.1µM* | i | -13%
COc1ccc(NC(=S)N(CCC(C)C)C2CCN(C(C)C)CC2)cc1 | 2% | ? | i | i | -4%
COc1ccc(/C=C/CN2CCC(C(=O)NC(c3ccc(F)cc3)c3ccc4ccccc4n3)CC2)cc1 (stereo not drawn) | 10µM* | ? | ? | ? | 16µM*
NC(=O)c1c(NC(=O)c2ccc([N+](=O)[O-])o2)sc2c1CCCC2 | ? | . | ? | 16µM* | ?
CCc1cccc(CC)c1NC(=O)COC(=O)CC1c2ccccc2CCN1S(=O)(=O)c1ccc(F)cc1 (stereo not drawn) | 8% | i | 18µM* | i | 0%
SMILES | HT1080 IDH1KD tx | IL-1B inflam inh | KB-V1 MDR tox | KB-3-1 tox | HT1080NT lethal
COc1ccc(-c2ccc(/C=C(\NC(=O)c3ccccc3)C(=O)N3CCOCC3)o2)cc1 | -8% | -57* | ? | i | -4%
CC(C)COc1ccc(C(=O)Nc2ccc([N+](=O)[O-])cc2)cc1 | -1% | 0 | i | i | 14%
O=C(NCCN1CCOCC1)c1cc(-c2ccc(Cl)cc2)on1 | 0% | -10 | 21µM* | i | 11%
Cc1ccc(-c2nc3ccccn3c2C=O)cc1 | -5% | 9 | ? | i | -11%
O=C(NCCCN1CCCCCC1)c1ccc2c(c1)NC(=O)C(N1CCOCC1)S2 (stereo not drawn) | 5% | -9 | ? | i | 13%
CC(C(=O)N(C)Cc1cccc(F)c1)N1CCN(S(=O)(=O)c2ccc3c(c2)OCCCO3)CC1 (stereo not drawn) | -1% | -59* | ? | i | 1%
CCOC(=O)CN1C(=O)C(=O)N(Cc2ccccc2F)C1=O | 1% | 15 | i | i | 9%
C#CCOCCOCCOCCNc1nc(N2CCN(C(=O)CCCCCCCCCCNC(=O)Cn3cc(CCCCCN)nn3)CC2)nc(N2CCN(C(=O)CCCCCCCCCCNC(=O)[C@H]([C@@H](C)CC)n3cc(CCCCCN)nn3)CC2)n1 | ? | -106* | i | ? | ?
COc1ccc(CN2C(=O)C(CC(C)C)Nc3ncnc(N4CCN(c5ccccc5)CC4)c32)cc1 (stereo not drawn) | -8% | -62*! | i | ? | ?
COc1ccc(OC)c(-c2noc(N3CCN(c4ccc(C(C)=O)cc4)CC3)n2)c1 | . | . | i | i | .
CCc1cccc2c(=O)c(C(=O)N3CCCCCC3)c[nH]c12 | 3% | -5 | i | i | -3%
c1ccn2cc(-c3ccc4c(c3)OCCO4)nc2c1 | ? | -5 | ? | ? | ?
O=C(O)C(Cc1c[nH]c2ccccc12)N1CCS(=O)(=O)CC1 (stereo not drawn) | 0% | 0 | i | i | 1%
COc1ccccc1N(CC(=O)NCCSCc1ccc(C)cc1)S(=O)(=O)c1ccccc1 | -7% | -25 | ? | ? | -5%
Cn1c(NCCCO)nc2c1c(=O)n(Cc1cccc(F)c1)c(=O)n2C | . | . | i | i | .
